Compounds with a hit are over-represented: about 2.9% of the library has one in this group of screens.
ERb coact inh: inhibitors of ERβ-SRC1 coactivator interaction, primary screen, biochemical, TR-FRET, ERβ LBD, SRC-1 peptide; 86,000 tested, 1.3% active; TR-FRET ER-beta LBD / SRC1-Cy5 peptide binding; receptor agonist-loaded with 1 µM estradiol; Estrogen receptor beta (Homo sapiens), Q92731; inhibition, % at 25.6 µM;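 active means compounds whose percent inhibition of the receptor-coactivator binding signal exceeds about 50% in the single-dose screen, limit read from the data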
Target sequence (Q92731 whole entry, looked up, the tested form may be a part): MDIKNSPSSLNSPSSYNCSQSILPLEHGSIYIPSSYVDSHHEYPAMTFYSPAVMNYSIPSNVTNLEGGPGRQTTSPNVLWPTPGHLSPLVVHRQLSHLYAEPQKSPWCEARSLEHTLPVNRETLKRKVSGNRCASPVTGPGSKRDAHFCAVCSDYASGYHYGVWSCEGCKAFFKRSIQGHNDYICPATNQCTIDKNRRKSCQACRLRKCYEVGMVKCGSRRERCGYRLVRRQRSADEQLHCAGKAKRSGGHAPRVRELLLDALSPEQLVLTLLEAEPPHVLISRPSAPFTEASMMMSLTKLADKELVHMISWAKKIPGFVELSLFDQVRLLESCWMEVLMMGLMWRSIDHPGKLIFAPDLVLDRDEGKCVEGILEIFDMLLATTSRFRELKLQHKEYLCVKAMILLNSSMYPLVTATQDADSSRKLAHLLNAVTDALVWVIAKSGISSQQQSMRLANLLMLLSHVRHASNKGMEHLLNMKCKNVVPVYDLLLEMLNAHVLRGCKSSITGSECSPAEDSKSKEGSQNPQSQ
MRP reversal: reversal of MRP1-mediated doxorubicin resistance, primary screen, H69AR cells, doxorubicin co-treatment; H69AR cells + 2 uM doxorubicin, CellTiter-Glo, 72 h; differential viability (reversal), % at 10 µM; 85,000 tested, 0.04% active;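 active means viability drop by adding the cancer drug above about 55%, with treated viability meeting a 40% cutoff, limit read from the data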;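 further: larger differential means the compound sensitizes cells more to doxorubicin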
Smad3 inh: Smad3/FoxH1 peptide binding inhibitors, primary screen, biochemical, TR-FRET; Mothers against decapentaplegic homolog 3 (Homo sapiens), P84022; TR-FRET Smad3/Dy647-FoxH1 peptide binding, europium anti-His; inhibition, % at 25 µM; 88,000 tested, 0.29% active; AID 630, 2007;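 active means compounds that reduce the energy-transfer binding signal between the protein and its labelled peptide by more than half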
ERa coact pot: enhancers of ERα–SRC-1 coactivator binding, primary screen, biochemical, TR-FRET, ERα LBD, low estradiol; Estrogen receptor (Homo sapiens), P03372; TR-FRET ERalpha-LBD/SRC-Cy5 coactivator binding, 2 h; 100 = basal binding, no effect; coactivator binding (% of control), % at 25.6 µM; 86,000 tested, 1.3% active; AID 639, 2007; in the data active means activity above about 200%;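 further: binding measured in presence of low estradiol as agonist stimulus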
MRP1 act: H69AR viability gain despite doxorubicin, primary screen, MRP-1 activator project, H69AR cells, CellTiter-Glo | viability rescue | viability increase, % at 10 µM | 140,000 tested, 0.61% active | AID 799, 2007;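 active means viability gain under doxorubicin at or above a set limit, the compound median plus 3 SD, cut at about 4.7% in these data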;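 further: MRP-1 overexpressing cells given doxorubicin 25 µM after compound pretreatment; 18-22 h compound pretreatment then 72 h with doxorubicin before readout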
ERa SRC1 inh: ERα–SRC-1 coactivator interaction inhibitors, primary screen, biochemical, TR-FRET, ERα LBD, estradiol-bound; inhibition, % at 25.6 µM; Estrogen receptor (Homo sapiens), P03372; AID 629, 2007; TR-FRET ER-alpha LBD / SRC-1 peptide; 86,000 tested, 1.7% active; in the data active means inhibition above about 50%
Numbers stand for hits; 0 = inactive; - = no result given; [ ] = dose if it differs, or a comment.

SMILES	ERb coact inh	MRP reversal	Smad3 inh	ERa coact pot	MRP1 act	ERa SRC1 inh
CSc1ccccc1NC(=O)c1noc2c1CCC2	86	0	0	0	0	92[fluorescence artefact?]
COc1ccc(-n2c(SCC(=O)Nc3nccs3)nc3sc4c(c3c2=O)CCN(C)C4)cc1	0	0	0	0	0	51
CCc1nnc2sc(-c3ccc(NC(=O)c4ccc5c(c4)OCCO5)cc3)nn12	0	0	0	326	0	0
CC(=O)/C(C#N)=C1\NC(=O)C(Cc2ccccc2)S1 (centres undefined)	0	0	0	0	4.9	0
Cc1ccc(C)c(CSc2nnc(-c3cccs3)n2Cc2ccco2)c1	0	0	0	0	0	0
O=C(CC1C(=O)N(c2ccccc2)C(=S)N1c1ccccc1)c1ccccc1 (centres undefined)	-	-	-	-	0	-
O=C1CCNc2cc3ccccc3cc21	78[fluorescence artefact?]	0	0	0	0	82[fluorescence artefact?]
Cc1c(C(=O)OCC(=O)c2ccc3c(c2)OCCO3)oc2ccccc12	0	0	0	0	0	0
Cc1cccc(OCC(=O)Nc2nonc2NC(=O)COc2cccc(C)c2)c1	52[fluorescence artefact?]	0	0	0	0	72[fluorescence artefact?]
O=C(CC(Nc1ccc(F)cc1)C(=O)OCC(=O)c1cccs1)c1ccccc1 (centres undefined)	-	-	-	-	5.2	-
O=C(O)c1cc(-c2ccc(-c3ccc(-c4cc(C(=O)O)c5cc(Cl)ccc5n4)cc3)cc2)nc2ccc(Cl)cc12	-	-	0	-	-	-
COC(=O)c1cc2ccsc2n1CC(=O)Nc1ccc(N(C)C)cc1	0	0	0	0	0	55
O=C(CSc1nc2c(c(=O)n1-c1ccc(Br)cc1)SCC2)Nc1nccs1	0	0	0	0	0	59
N#Cc1nc(-c2ccc(OCc3ccc(Cl)cc3)cc2)oc1N1CCC(C(N)=O)CC1	0	0	0	0	0	61[fluorescence artefact?]
Cc1cncn1CCc1nc2c3ccccc3nc(SCC(=O)Nc3cccc(Cl)c3)n2n1	-	-	-	-	0	-
N#Cc1cc2ccccc2nc1SCc1cccnc1	0	0	0	306[fluorescence artefact?]	0	0
O=C1/C(=C/c2cccs2)N=C(c2cccs2)N1Nc1ccccc1	0	0	0	0	0	0
Cc1nnc(NC(=O)c2ccc(-c3cccc(C(F)(F)F)c3)o2)s1	0	0	0	288	0	0
Cc1c(Cl)cccc1-c1ccc(C(=O)N2CCN(c3ccc([N+](=O)[O-])cc3)CC2)o1	-	-	-	-	0	-
O=C(Nc1ccc(O)cc1)C1CC=CCC1 (centres undefined)	68	0	0	0	0	0
CCCS(=O)(=O)N1CCC(C(=O)NCCN2CCCC2)CC1	81[fluorescence artefact?]	0	0	0	0	0
Cc1nn(C)c(Oc2cccc(Cl)c2)c1C(=O)Nc1ccc(F)cc1	-	-	-	-	0	-
CCCC(=O)Nc1ccc(-c2nc3cc(C)c(C)cc3o2)c(O)c1	0	0	0	0	0	0
O=C(O)[C@@H]1[C@H](C(=O)O)[C@@H]2C(=O)C=C[C@H]1N2Cc1ccccc1	-	-	0	-	-	-
Cc1cc(OCC(=O)Nc2ccc3c(c2)OCCO3)ccc1Cl	0	0	0	0	0	0
SMILES	ERb coact inh	MRP reversal	Smad3 inh	ERa coact pot	MRP1 act	ERa SRC1 inh
CC(C)C(O)(C(C)C)C(C)C	-	-	0	-	-	-
COc1cccc(NC(=O)c2oc3ccccc3c2NC(=O)c2ccc3c(c2)OCO3)c1	0	0	0	0	5.0	0
Cc1cc(NC(=O)CSc2nc3ccccc3[nH]2)no1	0	0	0	0	0	0
O=c1[nH]c2ccc(Cl)cc2c(=O)n1Cc1ccco1	0	0	0	0	0	0
NCCNC[C@H](O)CO	-	-	0	-	-	-
NC(=O)NCCS[C@H]1CCCC[C@@H]1O	-	-	0	-	-	-
Cc1ccc(C2C(C#N)=C(N)SC(N)=C2C#N)o1	67[fluorescence artefact?]	0	0	0	0	0
COc1ccc([C@@H](Nc2ccccn2)c2cc(C(C)(C)C)cc(C(C)(C)C)c2O)cc1	-	-	69	-	-	-
COC(=O)Nc1sccc1C(=O)Nc1sccc1C(=O)OC	0	0	0	201	0	0
COc1cccc(NC(=O)c2oc3ccccc3c2NC(=O)C(C)(C)C)c1	0	0	0	0	0	0
OC[C@H](CCc1c[nH]c2ccccc12)c1c[nH]c2ccccc12	-	-	0	-	-	-
COc1ccc(N=C2NC(=O)S/C2=C\c2ccc(N(C)C)cc2)cc1	52	0	0	0	0	54
CCCCNC(=O)c1ccc2nc(-c3ccco3)c(-c3ccco3)nc2c1	-	-	-	-	0	-
CC1Cc2ccccc2N1C(=O)CSc1nc2cc3c(cc2cc1C#N)OCO3 (centres undefined)	0	0	0	298[fluorescence artefact?]	0	0
CN1CCN(c2nc3c(c(=O)n(C)c(=O)n3C)n2C)CC1	-	-	0	-	-	-
CS[C@@H](CC(=O)O)C(=O)O	-	-	0	-	-	-
Cc1ccc(NC(=O)/C(=C/c2cccc([N+](=O)[O-])c2)NC(=O)C2CCCCC2)c(C)c1	0	0	0	0	0	55
Cc1nc(NNC(=O)c2ccc([N+](=O)[O-])cc2)cc(-c2ccccc2)n1	0	0	0	204[fluorescence artefact?]	0	0
Oc1ccc2ccccc2c1/C=N/Nc1ccccc1	-	-	-	-	0	-
CCOC(=O)CCCCC(=O)c1[nH]c(=O)[nH]c1CSc1nc(-c2ccccc2)c(C#N)c(=O)[nH]1	0	0	0	0	6.4	0
O=C(O)Cc1cc(Cl)ccc1O	-	-	0	-	-	-
CC1C=Cc2ccccc2N1C(=O)c1ccccc1 (centres undefined)	0	0	0	0	0	0
N#Cc1c(-c2ccccc2)nc(SCC(=O)Nc2ccccc2F)[nH]c1=O	-	-	-	-	9.8	-
Nc1ccc(C(=O)Nc2nc3ccccc3s2)cc1	0	0	0	0	0	0
NC(N)=NC[C@H](N)C(=O)O	-	-	0	-	-	-
COC(=O)C(NC(=O)Nc1ccccc1OC)C(C)C (centres undefined)	-	-	-	-	0	-
c1ccc(Cc2nnc3sc(C4COc5ccccc5O4)nn23)cc1 (centres undefined)	-	-	-	-	0	-
Cn1nnnc1SCC(=O)Nc1nc(-c2ccccc2)c(-c2ccccc2)o1	0	60	0	391	0	0
O=C(O)c1ccc([N+]2=Cn3c(nc4ccccc43)C2)cc1	-	-	0	-	-	-
COc1ccccc1NC(=O)CSC1=NCCN1	-	-	-	-	50	-

Assay outcomes as filed in PubChem.
